In PubChem BioAssay (Tox21):
Inconclusive results are not listed. The source made the active and inactive calls. Unless noted, calls come from the whole dose curve.

How the values were obtained:
[1] = qHTS assay to identify small molecule agonists of the vitamin D receptor (VDR) signaling pathway - cell viability counter screen (AID 743224; active = well fitted curve in the direction sought with a large enough effect in the repeat runs; an effect the other way counts as inactive or inconclusive; note: nearly all actives have a fitted effect of over 50% in size; note: potency is the fitted concentration of half-maximal effect)
How it was run: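 VDR-bla cells, 4 h after plating, exposed to compounds for 16 h at 37C; viability then read in the same wells as CellTiter-Glo luminescence after 30 min at room temperature, following the bla FRET read.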

[2] = qHTS assay to identify small molecule antagonists of the vitamin D receptor (VDR) signaling pathway - cell viability counter screen (AID 743225; active = well fitted curve in the direction sought with a large enough effect in the repeat runs; an effect the other way counts as inactive or inconclusive; note: nearly all actives have a fitted effect of over 50% in size)
How it was run: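 VDR-bla HEK 293T cells, 4 h pre-incubation at 37C, then compound plus 1-alpha,25-dihydroxyvitamin D3 (3 nM final) for 16 h. After the beta-lactamase FRET read, CellTiter-Glo was added to the same wells; luminescence after 30 min at room temperature.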

[3] = qHTS assay to identify small molecule agonists of the NFkB signaling pathway (AID 1159509; active = well fitted curve in the direction sought with a large enough effect in the signal ratio in the repeat runs, not every such curve was filed as active; the % refers to the signal ratio; note: series mostly up to about 61 µM)
How it was run: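 NFkB-bla ME-180 cells with a beta-lactamase reporter under an NF-kB response element were plated overnight, treated with compounds in DMSO for 5 hr at 37 C, then loaded with FRET substrate for 1.5 hr at room temperature.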

[4] = qHTS assay to identify small molecule agonists of the NFkB signaling pathway - cell viability counter screen (AID 1159515); note: series mostly up to about 61 µM; nearly all actives have a fitted effect of over 55% in size
How it was run: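 NFkB-bla ME-180 cells, 2,000/well, plated overnight at 37 C; compound added for 5 hr at 37 C. Viability read in the same wells as the bla reporter, by CellTiter-Glo luminescence after 30 min at room temperature.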

[5] = qHTS assay to identify small molecule agonists of the endoplasmic reticulum stress response signaling pathway (AID 1159516; active = well fitted activation curve with a large enough effect in the signal ratio in the repeat runs, not every such curve was filed as active; the % refers to the signal ratio)
How it was run: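 CellSensor ESRE-bla HeLa cells, 1,500 per well, plated overnight, then exposed to compounds for 5 hr at 37 C. Beta-lactamase reporter read with LiveBLAzer B/G FRET substrate after 2 hr at room temperature, 405 nm excitation, 460 and 530 nm emission.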

[6] = qHTS assay to identify small molecule agonists of the endoplasmic reticulum stress response signaling pathway - cell viability counter screen (AID 1159517);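 note: HeLa cells carrying an ER stress response element beta-lactamase reporter; series mostly up to about 61 µM; nearly all actives have a fitted effect of over 50% in size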
How it was run: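 Cells, HeLa ESRE-bla; density, 1,500/well; dosing, 5 hr at 37 C, 5% CO2; readout, CellTiter-Glo luminescence after 30 min RT.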

[7] = qHTS assay to identify small molecule antagonists of the retinoid-related orphan receptor gamma (ROR-gamma) signaling pathway - cell viability counter screen (AID 1159520; active = well fitted curve in the direction sought with a large enough effect in the repeat runs; an effect the other way counts as inactive or inconclusive; note: nearly all actives have a fitted effect of over 50% in size)
How it was run: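 Cytotoxicity was read from cellular ATP (CellTiter-Glo luminescence) after 16 hr at 37 C with 1 uM doxycycline induction. The inducer was added 2 hr after compound transfer to Tet-on ROR gamma CHO cells.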

[8] = qHTS assay to identify small molecule agonists of the AP-1 signaling pathway - cell viability counter screen (AID 1159525); note: nearly all actives have a fitted effect of over 55% in size
How it was run: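 Luminescent ATP readout (Cell Titer Glo, 30 min RT), normalised to DMSO and tetra n-octyl ammonium bromide controls. Cells were ME-180 AP-1-bla in 0.5% dialyzed FBS Opti-MEM, with a 5 h, 37 °C compound exposure.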

[9] = qHTS assay to identify small molecule agonists of the AP-1 signaling pathway (AID 1159526)
[10] = biological target: Nuclear receptor ROR-gamma (Homo sapiens) (UniProt P51449); assay: qHTS assay to identify small molecule antagonists of the retinoid-related orphan receptor gamma (ROR-gamma) signaling pathway (AID 1159521; active = well fitted curve in the direction sought with a large enough effect in the repeat runs; an effect the other way counts as inactive or inconclusive; note: nearly all actives have a fitted effect of over 50% in size; note: potency is the fitted concentration of half-maximal effect)
How it was run: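 Tet-on RORγ CHO cells carrying a ROR response element–luciferase reporter were pretreated with compounds for 2 h, then induced with 1 uM (final) doxycycline hyclate for 16 h at 37 C. Antagonism was read as decreased ONE-Glo luminescence.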

Measured: Potency

CC(=O)[C@H]1CC[C@H]2[C@@H]3C[C@H](C)C4=CC(=O)CC[C@]4(C)[C@H]3[C@@H](O)C[C@]12C
not listed: [9] | [10]
inactive: all other assays above

Cc1ccc(/C=N/n2c(-c3ccccc3)csc2=S)cc1
not listed: [8] | [10]
inactive: all other assays above

CC(=N\O)/C(C)=N/O
not listed: [2] | [7] | [10]
inactive: all other assays above

COCCOC
active: [10] 41.3 µM
not listed: [7] | [8] | [9]
inactive: all other assays above

NC(=O)N(O)[C@@H]1C=C[C@H](Oc2cccc(Oc3ccc(F)cc3)c2)C1
not listed: [7] | [8] | [9]
inactive: all other assays above

COCc1c(C(C)C)nc(C(C)C)c(/C=C/[C@@H](O)C[C@@H](O)CC(=O)O)c1-c1ccc(F)cc1
not listed: [7] | [10]
inactive: all other assays above

CCOC(=O)OCC
not listed: [8] | [10]
inactive: all other assays above

CC1=C(/C=C/C(C)=C\C=C\C(C)=C\C(=O)O)C(C)(C)CCC1
inactive: [1] | [3] | [4] | [5] | [6] | [9]

CC1=C(C=O)C(C)(C)CCC1
not listed: [8] | [10]
inactive: all other assays above

CC(C)(C)CC(C)(C)c1ccc(OCCO)cc1
active: [1] 38.7 µM | [10] 19.2 µM
not listed: [2] | [7]
inactive: all other assays above

O=C(N[C@@H](c1ccccc1)[C@@H]1CCCCN1)c1cccc(C(F)(F)F)c1Cl
inactive: [3] | [4] | [5] | [6] | [7]
active: [1] 30.9 µM

COCCOC(=O)C1=C(C)NC(C)=C(C(=O)OC/C=C/c2ccccc2)C1c1cccc([N+](=O)[O-])c1 (configuration not stated)
not listed: [7] | [9] | [10]
inactive: all other assays above

O=C(CS)OCCOC(=O)CS
not listed: [7] | [8]
inactive: all other assays above

CCCCN(CCCC)C(=S)SSC(=S)N(CCCC)CCCC
active: [1] 12.2 µM
inactive: [3] | [4] | [5] | [6] | [8]

CCCOC(=O)c1ccc(N)cc1
not listed: [8] | [10]
inactive: all other assays above

O=C(NCCCN1CCOCC1)c1ccc(Cl)cc1
not listed: [8] | [10]
inactive: all other assays above

CC(C)(CCl)c1ccccc1
not listed: [1] | [7]
inactive: all other assays above

Cc1c(C(=O)NN2CCCCC2)nn(-c2ccc(Cl)cc2Cl)c1-c1ccc(Cl)cc1
inactive: [3] | [4] | [5] | [6] | [9]

Cc1ccc(S)cc1
not listed: [7]
inactive: all other assays above

Cc1nccn1-c1ccc(Sc2cccc(C3(C(N)=O)CCOCC3)c2)cc1
active: [10] 5.45 µM
not listed: [1] | [7]
inactive: all other assays above

COc1ccccc1N=Nc1c(S(=O)(=O)O)cc2cc(S(=O)(=O)O)cc(NC(C)=O)c2c1O
not listed: [7] | [10]
inactive: all other assays above

CC(C)c1nnc2ccc(-c3ocnc3-c3cc(F)ccc3F)cn12
not listed: [8] | [9] | [10]
inactive: all other assays above

O=C(O)c1c(O)c(-c2ccccc2)nc2ccccc12
not listed: [8] | [10]
inactive: all other assays above

O=C(Nc1ccccc1)Nc1ccccc1
not listed: [7]
inactive: all other assays above

C[Si](NC1CCCCC1)(NC1CCCCC1)NC1CCCCC1
not listed: [8] | [10]
inactive: all other assays above

Oc1ccc(Nc2ccccc2)cc1
active: [1] 54.9 µM
not listed: [2] | [8] | [10]
inactive: all other assays above

CCCCC/C(=C\c1ccccc1)CO
inactive: [3] | [4] | [5] | [6] | [10]

CCCCCCOC(=O)C(C)C
not listed: [7]
inactive: all other assays above

NC(=O)N(O)[C@@H]1COc2cc(OCc3ccccc3)ccc21
not listed: [7] | [9]
inactive: all other assays above
